Drawing on PubChem BioAssay (EPA / NIEHS), this text covers AC50 and outcome for seven compounds.

As usually defined, the AC50 is the midpoint of the concentration-response curve, whichever way the signal moves.

SMILES strings stand for the structures. Records with an inconclusive call do not appear. Calls of active or inactive are those of the source. The calls were made as follows, unless noted: active = hit-call score of the fitted dose curve at least 0.9, where 1 is the maximum; inactive = score below 0.9.

Test [1] is described as follows: CEETOX_H295R_11DCORT_noMTC: CeeTox H295R High-throughput Steroidogenesis Assay for 11-Deoxycortisol (11DCORT), maximum tolerated concentration (MTC) filtered results only (AID 2283911). To be noted: actives raise or lower the signal. An outline of the steps: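 Forskolin-primed (10 uM, 48 h) H295R adrenal cells are dosed for 48 h at 0.1% DMSO; medium 11-deoxycortisol is quantified by LC-MS/MS against a 7-point standard curve, with activity fitted in both directions versus DMSO.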

Test [2] is described as follows: CEETOX_H295R_OHPREG_noMTC: CeeTox H295R High-throughput Steroidogenesis Assay for OH-Pregnenolone (OHPREG), maximum tolerated concentration (MTC) filtered results only (AID 2283912). The note with it: actives raise or lower the signal. An outline of the steps:
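Medium 17alpha-hydroxypregnenolone quantified by reverse-phase HPLC-MS/MS after 48 h chemical exposure of forskolin-prestimulated (10 uM, 48 h) H295R, 0.1% DMSO final. Fitting bidirectional relative to DMSO; no maximum-tolerated-concentration filtering applied.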

Test [3] can be described thus: CEETOX_H295R_OHPROG_noMTC: CeeTox H295R High-throughput Steroidogenesis Assay for OH-Progesterone (OHPROG), maximum tolerated concentration (MTC) filtered results only (AID 2283914). To be noted: actives raise or lower the signal. An outline of the steps: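 After 48 h forskolin (10 uM) prestimulation, H295R adrenal cells received test chemical in 0.1% DMSO for 48 h. Medium 17alpha-hydroxyprogesterone was MTBE-extracted and measured by HPLC-MS/MS; gain or loss relative to DMSO, no MTT-based MTC filtering.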

The nature of test [4]: CEETOX_H295R_ANDR_noMTC: CeeTox H295R High-throughput Steroidogenesis Assay for Androstenedione (ANDR), maximum tolerated concentration (MTC) filtered results only (AID 2283915). The note with it: actives raise or lower the signal. The procedure, abridged: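 Androstenedione secreted into medium was measured by LC-MS/MS after MTBE extraction. Human adrenal H295R cells received 10 uM forskolin for 48 h before 48 h chemical exposure (0.1% DMSO). Gain or loss fitted against DMSO, including concentrations above the MTT-derived MTC.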

A short description of test [5]: CEETOX_H295R_CORTISOL_noMTC: CeeTox H295R High-throughput Steroidogenesis Assay for Cortisol, maximum tolerated concentration (MTC) filtered results only (AID 2283916). To be noted: actives raise or lower the signal. An outline of the steps:
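Cortisol secretion measured by LC-MS/MS after 48 h chemical treatment (final 0.1% DMSO) of forskolin-primed (10 uM, 48 h) H295R cells; gain or loss fitted relative to DMSO, without maximum-tolerated-concentration filtering.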

Test [6] is described as follows: CEETOX_H295R_CORTIC_noMTC: CeeTox H295R High-throughput Steroidogenesis Assay for Corticosterone (CORTIC), maximum tolerated concentration (MTC) filtered results only (AID 2283917). The note with it: actives raise or lower the signal. An outline of the steps: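 Human adrenal H295R cells were prestimulated 48 h with 10 uM forskolin, then exposed 48 h to chemical in 0.1% DMSO. Medium corticosterone was MTBE-extracted and quantified by HPLC-MS/MS; bidirectional fits versus DMSO, concentrations not MTC-filtered.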

A short description of test [7]: CEETOX_H295R_DOC_noMTC: CeeTox H295R High-throughput Steroidogenesis Assay for DOC, maximum tolerated concentration (MTC) filtered results only (AID 2283918). To be noted: actives raise or lower the signal. An outline of the steps:
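11-Deoxycorticosterone secreted by human adrenal H295R cells quantified by HPLC-MS/MS after 48 h chemical exposure (0.1% DMSO), following 48 h 10 uM forskolin prestimulation. Concentrations not filtered by MTT-derived MTC; bidirectional fitting.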

The nature of test [8]: CEETOX_H295R_ESTRADIOL_noMTC: CeeTox H295R High-throughput Steroidogenesis Assay for Estradiol, maximum tolerated concentration (MTC) filtered results only (AID 2283919). To be noted: actives raise or lower the signal. An outline of the steps:
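Readout: dansyl-derivatized estradiol quantified by LC-MS/MS in medium from H295R cells dosed 48 h (0.1% DMSO) following 48 h forskolin (10 uM) prestimulation. Gain or loss of signal fitted against DMSO; no MTC filtering applied.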

Test [9] is described as follows: CEETOX_H295R_PROG_noMTC: CeeTox H295R High-throughput Steroidogenesis Assay for Progesterone (PROG), maximum tolerated concentration (MTC) filtered results only (AID 2283920). The note with it: actives raise or lower the signal. An outline of the steps: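 Progesterone secreted into medium was measured by HPLC-MS/MS after MTBE extraction, following 48 h chemical exposure (0.1% DMSO) of forskolin-prestimulated (10 uM, 48 h) H295R adrenal cells. Gain or loss fitted against DMSO; no MTC filtering.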

Test [10] is described as follows: CEETOX_H295R_ESTRONE_noMTC: CeeTox H295R High-throughput Steroidogenesis Assay for Estrone, maximum tolerated concentration (MTC) filtered results only (AID 2283921). To be noted: actives raise or lower the signal. An outline of the steps: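 Estrone in spent medium, quantified by tandem MS following dansyl chloride derivatization, after 48 h chemical exposure (0.1% DMSO) of forskolin-prestimulated (10 uM, 48 h) H295R cells; concentrations not MTC-filtered, bidirectional fit against DMSO.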

Test [11] can be described thus: CEETOX_H295R_TESTO_noMTC: CeeTox H295R High-throughput Steroidogenesis Assay for Testosterone (TESTO), maximum tolerated concentration (MTC) filtered results only (AID 2283924). The note with it: actives raise or lower the signal. The procedure, abridged:
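Medium testosterone, measured by HPLC-MS/MS after liquid-liquid extraction, was fitted in both directions relative to DMSO without MTC filtering. Adrenal H295R cells received 48 h chemical exposure (0.1% DMSO final) after 48 h forskolin (10 uM) prestimulation; viability by MTT.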

In test [12] the target is PGR (gene 5241) (UniProt P06401). In words: TOX21_PR_BLA_Followup_Agonist_ratio: Tox21 HEK293 Progesterone Receptor (PR) Agonism Beta-lactamase Follow-Up Assay, Ratio (AID 2283933; active = hit-call score of the fitted dose curve at least 0.9, where 1 is the maximum). An outline of the steps:
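Ratio-based beta-lactamase reporter signal after 16 hr compound treatment of PR-UAS-bla HEK293T cells at 37C. Substrate loading lasted 2 hr at room temperature.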

The target is the same in test [13]. The experiment in a line: TOX21_PR_LUC_Followup_Agonist: Tox21 HEK293 Progesterone Receptor (PR) Agonism Luciferase Follow-Up Assay (AID 2283937). An outline of the steps:
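In HEK293 cells stably expressing PR-A with a luciferase reporter, compounds were incubated 16 h at 37C, and induced luminescence was quantified with ONE-Glo, multiplexed with cell viability.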

Test [14] has the same target. The experiment in a line: TOX21_PR_LUC_Followup_Antagonist: Tox21 HEK293 Progesterone Receptor (PR) Antagonism Luciferase Follow-Up Assay (AID 2283938; active = hit-call score of the fitted dose curve at least 0.9, where 1 is the maximum;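 also: curve fitted upward as signal gain over DMSO baseline despite antagonist label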). An outline of the steps:
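Luciferase reporter in HEK293-PR-A-luc cells: 16 h compound treatment at 37C, ONE-Glo luminescence detection, DMSO as negative control and baseline.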

For test [15], the target named is Thyroid hormone receptor alpha (Rattus norvegicus) + Thyroid hormone receptor beta (Rattus norvegicus) (UniProt P18113+P63059). In words: TOX21_TR_LUC_GH3_Agonist_Followup: Tox21 GH3 Thyroid Hormone Receptor Agonism Luciferase Follow-Up Assay (AID 2283939; active = hit-call score of the fitted dose curve at least 0.9, where 1 is the maximum). An outline of the steps:
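Agonist-mode confirmatory run: 15 concentrations (5 nM to 92 uM final) on GH3 rat pituitary cells, 24 h at 37C/5% CO2, T3 as positive control. Luminescence read with ONE-Glo after 30 min.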

The nature of test [16]: TOX21_PR_LUC_Followup_Antagonist_viability: Viability Assessment in the Tox21 HEK293 Progesterone Receptor (PR) Antagonism Luciferase Follow-Up Assay (AID 2283940; active = hit-call score of the fitted dose curve at least 0.9, where 1 is the maximum). The procedure, abridged:
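Loss of CellTiter-Glo ATP signal indicates cytotoxicity in HEK293-PR-A-luc cells grown in 10% charcoal-stripped FBS medium, seeded 3,000 per well and incubated 16 h with compound at 37C.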

PGR (gene 5241), sequence (P06401 whole entry, looked up): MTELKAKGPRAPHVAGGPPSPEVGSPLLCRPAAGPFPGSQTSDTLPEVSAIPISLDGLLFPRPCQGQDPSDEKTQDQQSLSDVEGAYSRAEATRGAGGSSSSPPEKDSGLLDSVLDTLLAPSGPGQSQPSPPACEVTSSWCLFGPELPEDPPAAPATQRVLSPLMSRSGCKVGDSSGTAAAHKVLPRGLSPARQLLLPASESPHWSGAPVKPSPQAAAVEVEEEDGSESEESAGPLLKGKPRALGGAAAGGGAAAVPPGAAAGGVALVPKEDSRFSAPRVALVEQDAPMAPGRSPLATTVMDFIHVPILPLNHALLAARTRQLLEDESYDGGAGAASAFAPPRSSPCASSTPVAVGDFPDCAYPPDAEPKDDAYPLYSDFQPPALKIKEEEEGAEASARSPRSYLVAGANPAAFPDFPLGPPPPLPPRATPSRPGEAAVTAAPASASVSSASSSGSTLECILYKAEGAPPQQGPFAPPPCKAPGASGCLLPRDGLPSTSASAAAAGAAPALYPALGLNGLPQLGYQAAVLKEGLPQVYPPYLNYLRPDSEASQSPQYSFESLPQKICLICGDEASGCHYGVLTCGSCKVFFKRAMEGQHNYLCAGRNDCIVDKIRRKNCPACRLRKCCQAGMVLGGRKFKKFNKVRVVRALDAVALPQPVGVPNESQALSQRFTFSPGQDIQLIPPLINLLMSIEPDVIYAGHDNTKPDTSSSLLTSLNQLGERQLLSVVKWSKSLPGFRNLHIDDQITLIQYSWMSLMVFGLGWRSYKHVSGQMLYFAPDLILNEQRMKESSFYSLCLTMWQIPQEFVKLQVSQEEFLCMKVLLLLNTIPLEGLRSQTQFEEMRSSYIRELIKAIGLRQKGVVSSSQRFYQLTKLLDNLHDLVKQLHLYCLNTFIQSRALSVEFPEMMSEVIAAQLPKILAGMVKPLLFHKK
Thyroid hormone receptor alpha (Rattus norvegicus) + Thyroid hormone receptor beta (Rattus norvegicus), sequence (P63059 whole entry, looked up): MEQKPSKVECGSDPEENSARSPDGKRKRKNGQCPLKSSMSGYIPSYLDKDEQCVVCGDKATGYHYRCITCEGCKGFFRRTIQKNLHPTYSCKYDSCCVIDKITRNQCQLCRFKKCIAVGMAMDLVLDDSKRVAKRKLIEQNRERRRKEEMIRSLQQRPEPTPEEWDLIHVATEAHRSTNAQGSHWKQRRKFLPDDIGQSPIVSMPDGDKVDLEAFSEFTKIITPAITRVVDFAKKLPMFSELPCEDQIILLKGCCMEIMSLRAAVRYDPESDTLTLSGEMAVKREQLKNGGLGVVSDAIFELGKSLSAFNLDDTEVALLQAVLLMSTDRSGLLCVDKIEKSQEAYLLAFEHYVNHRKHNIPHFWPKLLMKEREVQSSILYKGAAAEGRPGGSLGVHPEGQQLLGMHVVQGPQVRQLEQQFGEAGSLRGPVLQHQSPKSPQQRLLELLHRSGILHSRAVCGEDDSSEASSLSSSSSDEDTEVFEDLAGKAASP
Thyroid hormone receptor alpha (Rattus norvegicus) + Thyroid hormone receptor beta (Rattus norvegicus), sequence (P18113 whole entry, looked up): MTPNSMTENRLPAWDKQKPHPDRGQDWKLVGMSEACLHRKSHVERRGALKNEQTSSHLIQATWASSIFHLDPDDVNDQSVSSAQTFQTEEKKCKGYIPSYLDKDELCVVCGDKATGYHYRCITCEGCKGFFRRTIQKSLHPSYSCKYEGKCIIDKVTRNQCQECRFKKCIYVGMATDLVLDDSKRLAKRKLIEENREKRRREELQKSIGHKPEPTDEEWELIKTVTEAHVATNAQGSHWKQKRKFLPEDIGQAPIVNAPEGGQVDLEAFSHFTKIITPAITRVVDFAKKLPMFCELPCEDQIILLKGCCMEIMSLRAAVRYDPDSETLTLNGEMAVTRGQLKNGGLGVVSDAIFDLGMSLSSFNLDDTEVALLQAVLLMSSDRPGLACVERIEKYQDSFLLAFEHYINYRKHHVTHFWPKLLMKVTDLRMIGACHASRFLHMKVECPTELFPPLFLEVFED

Regarding `Cc1cc(CCN2CCN(c3nsc4ccccc34)CC2)cc2c1NC(=O)CC2(C)C`, the AC50 in test [1] is 11.2 µM (active); in test [3], 0.756 µM (active); in [5], 10 µM (active); in test [6] it was 2.65 µM (active); in [7], 7.31 µM (active); in [8], 3.98 µM (active). The figures for the AC50 in test [9] and in [10] were 0.584 µM (active) and 4.93 µM (active), respectively. The compound was classed as inactive in test [2], in test [4] and in test [11].

Turning to `c1ccc2c(c1)Cc1ccccc1-2`, the compound was classed as inactive in test [1], in [2], in test [3], in [5], in test [6] and in test [7]. The call in [8], in [9] and in test [10] was inactive.

`c1ccc2cc3c(ccc4ccccc43)cc2c1`: the result in test [12] and in test [13] was inactive.

As to `CC[C@H](c1ccc(O)cc1)[C@@H](CC)c1ccc(O)cc1`, the result in test [12] and in test [13] was inactive. Also, in [14], the AC50 is 16.2 µM (active).

With `O=C(O)Cc1cc(I)c(Oc2cc(I)c(O)c(I)c2)c(I)c1`, the AC50 in [15] is 0.00668 µM (active).

Regarding `CC(C)(C)c1cc(C(C)(C)C)c(O)c(C(C)(C)C)c1`, in [15], the result was inactive.

Consider `C[C@@H]1C[C@H]2[C@@H]3CCC4=CC(=O)C=C[C@]4(C)[C@@]3(F)[C@@H](O)C[C@]2(C)[C@@]1(O)C(=O)COP(=O)(O)O`, for which the result in test [16] was inactive.
